Experimental data published in PubChem BioAssay (NCATS).
Values joined by “and” are separate entries in the source; they are usually repeats but may differ in a detail not shown here. Equal values may be shown once. Records with an inconclusive call do not appear. Entries that show only a call come without a potency. A structure can be active in one record and inactive in another. Active and inactive are the calls of the source. Unless noted, the call rests on the fitted dose curve; in most records, active means well fitted curve in the direction sought with a large enough effect; inconclusive means small, poorly fitted or top-dose-only effect, or another doubt; inactive means no such curve, though single readings can be large; an effect the other way counts as inactive or inconclusive.

Experiments:
[1] = Primary qHTS for inhibitors of nuclear receptor binding SET domain protein 2 (NSD2) in an isogenic RCH-ACV NSD2 p.E1099K mutant (9B) (AID 1645876); further: nearly all actives have a fitted effect of over 70% in size; further: potency means the concentration at half of the fitted maximal effect
[2] = Primary qHTS for inhibitors of nuclear receptor binding SET domain protein 2 (NSD2) in an RCH-ACV wild type WT cells (2C) (AID 1645877); further: nearly all actives have a fitted effect of over 70% in size; further: potency means the concentration at half of the fitted maximal effect
[3] = molecular target: Rap guanine nucleotide exchange factor 3 (Homo sapiens) (UniProt O95398); assay: Confirmatory qHTS for antagonist of cAMP-regulated guanine nucleotide exchange factor 3 (EPAC1) (AID 1645880); further: nearly all actives have a fitted effect of over 55% in size; further: potency means the concentration at half of the fitted maximal effect
Method in brief: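 Nucleotide exchange uses 100 nM EPAC1, 250 nM RAP1B-BODIPY-GDP and 50 uM GDP, with compounds in a concentration-titration series. After 5 min at room temperature, fluorescence (480 nm ex/540 nm em) is read every 5 min for 30 min. Data are normalized to control ATA and DMSO.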

[4] = molecular target: Rap guanine nucleotide exchange factor 3 (Homo sapiens) (UniProt O95398); assay: Confirmatory qHTS for agonist of cAMP-regulated guanine nucleotide exchange factor 3 (EPAC1) (AID 1645881);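 further: EPAC1 catalysed release of BODIPY-GDP from Rap1B seen as fluorescence loss; nearly all actives have a fitted effect of over 75% in size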
[5] = molecular target: Rap guanine nucleotide exchange factor 4 (Homo sapiens) (UniProt Q8WZA2); assay: Confirmatory qHTS for agonist of cAMP-regulated guanine nucleotide exchange factor 4 (EPAC2) (AID 1645884);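 further: nucleotide exchange releases bodipy-GDP from Rap1 and this lowers its fluorescence; nearly all actives have a fitted effect of over 65% in size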
[6] = molecular target: Rap guanine nucleotide exchange factor 4 (Homo sapiens) (UniProt Q8WZA2); assay: Confirmatory qHTS for antagonist of cAMP-regulated guanine nucleotide exchange factor 4 (EPAC2) (AID 1645885); further: nearly all actives have a fitted effect of over 25% in size; further: potency means the concentration at half of the fitted maximal effect
[7] = molecular target: Catechol O-methyltransferase (Homo sapiens) (UniProt P21964); assay: Confirmatory Screen for Target Class Profiling of Small Molecule Inhibitors of Methyltransferases (AID 1745852; calls by dose curve; further: potency means the concentration at half of the fitted maximal effect); settings: MTase-Glo luminescence, SAH detection, recombinant enzyme; measured here: COMT max response; stronger effect = lower value
[8] = molecular target: Guanidinoacetate N-methyltransferase (Homo sapiens) (UniProt Q14353); assay: as above; settings: MTase-Glo luminescence, SAH detection, recombinant enzyme
[9] = molecular target: Nicotinamide N-methyltransferase (Homo sapiens) (UniProt P40261); assay: as above; settings: MTase-Glo luminescence, SAH detection, recombinant enzyme; measured here: NNMT max response; stronger effect = lower value
[10] = molecular target: Rap guanine nucleotide exchange factor 3 (Homo sapiens) (UniProt O95398); assay: Counterscreen qHTS for antagonist of cAMP-regulated guanine nucleotide exchange factor 3 (EPAC1) (AID 1645888);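 further: fluorescence loss as bound BODIPY-GDP is released from Rap1B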
Excerpt: Assay Provider (PI): Xiaodong Cheng Ph.D. The University of Texas Medical Branch, […], TX MLPCN Grant: NS066510 In multi-cellular eukaryotic organisms, the effects of cAMP are transduced by two ubiquitously-expressed intracellular cAMP receptors, the classic protein kinase A/cAMP-dependent protein kinase (PKA/cAPK) and the more recently discovered exchange protein directly activated by cAMP/cAMP-regulated guanine nucleotide exchange factor (EPAC/cAMP-GEF). Both PKA and EPAC are ubiquitously expressed in all tissues, and an increase in intracellular cAMP levels will lead to the activation of both PKA and EPAC. […] This qHTS will be used to screen the Molecular Libraries Small Molecule Repository (MLSMR) as a concentration-titration series using the NCGC unique quantitative screening (qHTS) platform to find activators for EPAC1. […] Activators are identified by monitoring the change in fluorescence signal as the exchanged free BODIPY-GDP has a reduced fluorescence compared to Rap1-bound BODIPY-GDP. […]
EPAC1 Counterscreen PROTOCOL TABLE SEQUENCE No. (e.g., 1, 2, 3, etc.); […] […] Fluorescence. (Read 1), Ex/Em = 480 nm / 540 nm. […] Fluorescence. (Read 2), Ex/Em = 480 nm/ 540 nm. […] Fluorescence. (Read 3), Ex/Em = 480 nm / 540 nm. […] Fluorescence. (Read 4), Ex/Em = 480 nm / 540 nm. […]

Catechol O-methyltransferase (Homo sapiens), sequence (P21964 whole entry, looked up): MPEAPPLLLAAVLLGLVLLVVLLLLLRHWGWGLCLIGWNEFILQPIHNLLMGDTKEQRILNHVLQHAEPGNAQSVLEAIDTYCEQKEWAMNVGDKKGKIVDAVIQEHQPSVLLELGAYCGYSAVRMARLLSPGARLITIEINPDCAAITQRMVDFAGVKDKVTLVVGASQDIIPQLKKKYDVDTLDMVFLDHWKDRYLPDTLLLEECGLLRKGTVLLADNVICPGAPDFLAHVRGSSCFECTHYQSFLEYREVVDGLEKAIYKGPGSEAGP
Rap guanine nucleotide exchange factor 3 (Homo sapiens), sequence (O95398 whole entry, looked up): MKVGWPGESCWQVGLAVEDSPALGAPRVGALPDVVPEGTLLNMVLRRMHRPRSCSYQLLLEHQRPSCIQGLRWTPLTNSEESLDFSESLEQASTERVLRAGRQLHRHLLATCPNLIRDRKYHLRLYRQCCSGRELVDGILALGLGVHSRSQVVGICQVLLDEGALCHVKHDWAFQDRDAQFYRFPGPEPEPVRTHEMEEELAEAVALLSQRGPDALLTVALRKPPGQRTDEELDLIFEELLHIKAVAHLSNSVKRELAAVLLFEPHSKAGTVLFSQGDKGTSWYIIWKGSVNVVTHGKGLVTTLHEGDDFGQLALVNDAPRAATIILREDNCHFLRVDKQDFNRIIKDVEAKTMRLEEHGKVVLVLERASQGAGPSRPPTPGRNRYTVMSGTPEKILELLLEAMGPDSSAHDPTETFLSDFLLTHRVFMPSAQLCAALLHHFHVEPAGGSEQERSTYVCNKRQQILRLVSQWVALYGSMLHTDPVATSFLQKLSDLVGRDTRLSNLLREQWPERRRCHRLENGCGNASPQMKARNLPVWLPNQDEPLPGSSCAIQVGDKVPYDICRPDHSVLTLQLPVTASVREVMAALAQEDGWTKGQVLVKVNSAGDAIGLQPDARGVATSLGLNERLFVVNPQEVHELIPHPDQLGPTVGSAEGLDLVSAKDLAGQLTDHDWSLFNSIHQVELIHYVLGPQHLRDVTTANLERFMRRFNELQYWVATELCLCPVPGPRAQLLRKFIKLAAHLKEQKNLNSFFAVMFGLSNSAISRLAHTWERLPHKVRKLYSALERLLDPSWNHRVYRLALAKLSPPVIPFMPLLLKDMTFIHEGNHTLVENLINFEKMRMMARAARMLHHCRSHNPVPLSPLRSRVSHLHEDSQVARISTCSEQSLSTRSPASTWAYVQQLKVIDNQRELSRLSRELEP
Rap guanine nucleotide exchange factor 4 (Homo sapiens), sequence (Q8WZA2 whole entry, looked up): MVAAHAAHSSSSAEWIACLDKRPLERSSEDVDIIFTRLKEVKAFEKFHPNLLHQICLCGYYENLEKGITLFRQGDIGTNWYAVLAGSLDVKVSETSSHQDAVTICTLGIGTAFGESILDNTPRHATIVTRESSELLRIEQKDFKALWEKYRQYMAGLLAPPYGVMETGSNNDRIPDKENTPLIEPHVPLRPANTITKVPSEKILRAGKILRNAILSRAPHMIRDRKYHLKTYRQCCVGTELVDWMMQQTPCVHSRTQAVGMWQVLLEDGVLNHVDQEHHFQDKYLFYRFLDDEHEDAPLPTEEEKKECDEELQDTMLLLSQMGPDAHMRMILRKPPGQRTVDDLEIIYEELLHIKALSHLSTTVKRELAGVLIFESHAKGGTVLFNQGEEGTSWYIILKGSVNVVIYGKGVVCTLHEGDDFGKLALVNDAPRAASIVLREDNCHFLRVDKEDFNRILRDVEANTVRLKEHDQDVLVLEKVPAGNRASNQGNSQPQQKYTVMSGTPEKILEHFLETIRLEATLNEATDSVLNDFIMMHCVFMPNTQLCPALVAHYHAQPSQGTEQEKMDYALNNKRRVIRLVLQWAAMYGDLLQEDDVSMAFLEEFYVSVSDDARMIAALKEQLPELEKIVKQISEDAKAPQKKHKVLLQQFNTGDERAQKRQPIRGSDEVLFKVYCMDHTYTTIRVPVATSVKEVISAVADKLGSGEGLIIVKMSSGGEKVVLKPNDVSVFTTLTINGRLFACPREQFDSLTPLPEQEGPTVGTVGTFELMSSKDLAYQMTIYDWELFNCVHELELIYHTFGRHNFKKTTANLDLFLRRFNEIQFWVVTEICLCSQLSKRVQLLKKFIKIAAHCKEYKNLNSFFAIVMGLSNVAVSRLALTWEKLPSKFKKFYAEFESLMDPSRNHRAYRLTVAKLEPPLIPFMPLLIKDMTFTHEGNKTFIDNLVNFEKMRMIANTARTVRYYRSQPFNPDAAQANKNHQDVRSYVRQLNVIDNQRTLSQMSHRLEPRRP
Nicotinamide N-methyltransferase (Homo sapiens), sequence (P40261 whole entry, looked up): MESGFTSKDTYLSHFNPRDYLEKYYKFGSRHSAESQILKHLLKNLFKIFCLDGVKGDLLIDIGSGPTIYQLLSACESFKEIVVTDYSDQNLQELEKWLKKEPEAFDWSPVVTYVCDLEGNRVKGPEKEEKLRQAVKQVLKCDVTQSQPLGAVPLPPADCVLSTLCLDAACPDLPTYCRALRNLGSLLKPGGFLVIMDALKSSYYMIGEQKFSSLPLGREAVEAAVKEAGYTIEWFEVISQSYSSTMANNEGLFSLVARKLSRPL

Cc1cc(O)cc2c1O[C@](C)(CCC[C@H](C)CCC[C@H](C)CCCC(C)C)CC2
Potency [1]: inactive | Potency [2]: inactive

C[C@]12CC[C@@H]3c4ccc(O)cc4CC[C@H]3[C@@H]1CC[C@@H]2OC(=O)CCC1CCCC1
Potency [1]: inactive | Potency [2]: inactive

Nc1cc(=O)[nH]c(N)n1
Potency [1]: inactive | Potency [2]: inactive

CNC(=O)Oc1ccc2c(c1)[C@]1(C)CCN(C)[C@@H]1N2C
Potency [1]: inactive | Potency [2]: inactive | Potency [3]: inactive | Potency [4]: inactive | Potency [5]: inactive | Potency [6]: inactive

O=C1N=C(O)CN1/N=C/c1ccc(-c2ccc([N+](=O)[O-])cc2)o1
Potency [1]: inactive | Potency [2]: inactive

CCN(CC)C(C)CN1c2ccccc2Sc2ccccc21 (stereo not given)
Potency [1]: inactive | Potency [2]: inactive | Potency [4]: inactive | Potency [5]: inactive | Potency [6]: 55.5 µM (active)

Cc1cc(C(C#N)c2ccc(Cl)cc2)c(Cl)cc1NC(=O)c1cc(I)cc(I)c1O (stereo not given)
activity [7]: -21.3% | Potency [8]: 30.4 µM (active) | activity [9]: -81.7%

CN(C)CC[C@@H](c1ccc(Cl)cc1)c1ccccn1
Potency [1]: inactive | Potency [2]: inactive | activity [7]: -1.71% | activity change, negative = inhibition ([8]; at 57.3 µM (top of the series)): 2.46% | activity [9]: -7.31%

CCCc1c(OCCCCc2nn[nH]n2)ccc(C(C)=O)c1O
Potency [3]: 55.9 µM (active) and inactive | Potency [4]: inactive | Potency [5]: inactive | Potency [6]: 15.6 µM (active) | activity change, negative = inhibition [6]: -26.3% [at 12.7 µM] (inactive) | outcome [10]: inactive

CCN(CC)CCCC(C)Nc1c2ccc(Cl)cc2nc2ccc(OC)cc12 (stereo not given)
Potency [1]: 7.42 µM (active) | Potency [2]: 5.25 µM (active) | Potency [3]: inactive | Potency [4]: inactive | Potency [6]: inactive | activity [7]: -1.98% and -3.74% | activity change, negative = inhibition ([8]; at 29.8 µM (top of the series)): -0.149% | activity change, negative = inhibition ([8]; at 57.3 µM (top of the series)): 2.96% | activity [9]: -11.3% and -15.1%

C[C@@H]1C[C@H]2[C@@H]3C[C@H](F)C4=CC(=O)C=C[C@]4(C)[C@@]3(F)[C@@H](O)C[C@]2(C)[C@@]1(O)C(=O)CO
Potency [2]: 2.7 nM (active) and 5.2 nM (active)

O=C(O)Cc1sc(-c2ccccc2)nc1-c1ccc(Cl)cc1
Potency [1]: inactive | Potency [2]: inactive

Oc1cn2c(n1)Nc1ccc(Cl)c(Cl)c1C2
Potency [1]: inactive | Potency [2]: inactive

CC(C)(C)[C@]1(O)CCN2C[C@H]3c4ccccc4CCc4cccc(c43)[C@@H]2C1
activity [7]: -2.14% | activity change, negative = inhibition ([8]; at 57.3 µM (top of the series)): 6.2% | activity [9]: -19.3%

Cn1c(=O)c2c(ncn2CC2OCCO2)n(C)c1=O
Potency [1]: inactive | Potency [2]: inactive

NC(=O)c1ncn([C@@H]2O[C@H](CO)[C@@H](O)[C@H]2O)n1
Potency [2]: 14.8 µM (active)

COc1ccc(Cl)cc1C(=O)NCCc1ccc(S(=O)(=O)NC(=O)NC2CCCCC2)cc1
Potency [1]: inactive | activity [7]: -8.62% | activity change, negative = inhibition ([8]; at 57.3 µM (top of the series)): -1.47% | activity [9]: -22.1%

NC(N)=NCCC[C@H](N)C(=O)O
outcome [1]: inactive [at 4.96 µM] | activity [7]: 6.47% | activity change, negative = inhibition ([8]; at 57.3 µM (top of the series)): -1.16% | activity [9]: -0.737%

CC1(C)Oc2ccc(C#N)cc2[C@@H](N2CCCC2=O)[C@@H]1O
Potency [3]: inactive | Potency [4]: inactive | Potency [5]: inactive | Potency [6]: inactive

C[C@]12CC[C@@H]3c4ccc(O)cc4CC[C@H]3[C@@H]1CCC2=O
activity [7]: -21.5% | activity change, negative = inhibition ([8]; at 57.3 µM (top of the series)): -1.67% | activity [9]: -55.7%

COCCOC(=O)C1=C(C)NC(C)=C(C(=O)OC/C=C/c2ccccc2)C1c1cccc([N+](=O)[O-])c1 (stereo not given)
Potency [1]: 15 µM (active) | Potency [2]: 21.1 µM (active) | Potency [4]: inactive | Potency [5]: inactive

Cc1cc(N)c2ccccc2[n+]1CCCCCCCCCC[n+]1c(C)cc(N)c2ccccc21
Potency [1]: 2.9 µM (active) | Potency [2]: 3.25 µM (active) | activity [7]: 2.05% | activity change, negative = inhibition ([8]; at 57.3 µM (top of the series)): -0.381% | activity [9]: -23.8%

CNCCC(Oc1ccc(C(F)(F)F)cc1)c1ccccc1 (stereo not given)
Potency [2]: 23.7 µM (active)

CC(=O)Oc1c(C)c(C)c2c(c1C)CC[C@@](C)(CCC[C@H](C)CCC[C@H](C)CCCC(C)C)O2
Potency [1]: inactive | Potency [2]: inactive

CC[N+](CC)(CC)CCOc1ccc(/C=C/c2ccccc2)cc1
Potency [1]: 2.11 µM (active) | Potency [2]: 1.88 µM (active)

CN1CCN(C2Cc3ccccc3Sc3ccc(Cl)cc32)CC1 (stereo not given)
activity [7]: 14.6% | activity change, negative = inhibition ([8]; at 57.3 µM (top of the series)): 8.35% | activity [9]: -22.8%

CC(C)C(=O)c1c(C(C)C)nn2ccccc12
Potency [1]: inactive | Potency [2]: inactive

O=C1c2c(O)cccc2Cc2cccc(O)c21
Potency [1]: inactive | Potency [2]: inactive

Cc1cc2nc3c(=O)[nH]c(=O)nc-3n(C[C@H](O)[C@H](O)[C@H](O)CO)c2cc1C
Potency [1]: inactive | Potency [2]: inactive | Potency [3]: inactive | Potency [6]: inactive

OCCN1CCN(CCCN2c3ccccc3Sc3ccc(Cl)cc32)CC1
Potency [1]: 8.41 µM (active) | Potency [2]: 9.44 µM (active) | Potency [3]: inactive | Potency [4]: inactive

O=S(=O)(O)NC1CCCCC1
Potency [1]: inactive | Potency [2]: inactive

Cc1ccc2nc(N)[nH]c(=O)c2c1Sc1ccncc1
Potency [1]: 2.3 µM (active) | activity [7]: -5.5% | activity change, negative = inhibition ([8]; at 57.3 µM (top of the series)): 2.89% | activity [9]: 1.11%

CC(C)(O)c1ccccc1CC[C@@H](SCC1(CC(=O)O)CC1)c1cccc(/C=C/c2ccc3ccc(Cl)cc3n2)c1
Potency [1]: inactive | Potency [2]: inactive | Potency [3]: 25 µM (active) | Potency [4]: inactive | Potency [5]: inactive | activity [7]: -3.13% | activity change, negative = inhibition ([8]; at 57.3 µM (top of the series)): -3.41% | activity [9]: -24.6%

O=C1Nc2ccc(Cl)cc2[C@@](C#CC2CC2)(C(F)(F)F)O1
Potency [1]: 18.6 µM (active) | Potency [2]: 20.9 µM (active) and 26.3 µM (active) | Potency [3]: inactive | Potency [4]: inactive | Potency [6]: 44.1 µM (active) | activity [7]: -1.93% | activity change, negative = inhibition ([8]; at 57.3 µM (top of the series)): 0% | activity [9]: -43%

Cc1c(Cl)cccc1Nc1ccccc1C(=O)O
Potency [4]: inactive | Potency [5]: inactive | Potency [6]: 44.1 µM (active)

CCOC(=O)[C@H](CCc1ccccc1)N[C@@H](C)C(=O)N1C(=O)N(C)C[C@H]1C(=O)O
Potency [1]: inactive | Potency [2]: inactive

COc1ccccc1O
Potency [2]: 39 µM (active)
